Results filed as inconclusive are left out. Values without a mark were called inactive. Calls of active or inactive are those of the source. The call rests on the fitted dose curve; in most records, active means well fitted inhibition curve with a large enough effect; inconclusive means small, poorly fitted or top-dose-only effect; inactive means flat fitted curve, though single readings scatter.
Columns and labels:
Experiment in all cases: Cytotoxic Profiling of Annotated Libraries Using Quantitative High-Throughput Screening (AID 1296008); further: nearly all actives have a fitted effect of over 60% in size
Conditions in all cases: Five cell lines viability, CellTiter-Glo ATP luminescence, 48-72 h; max response: hits give low values
HaCat = system: HaCat
Method in brief: (§1)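 Cells exposed to compounds for 48 or 72 hr at 37 degrees Celsius. Viability read as ATP-coupled luminescence with CellTiter-Glo after 10 min at room temperature.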

KB-3-1 = system: KB-3-1
Method in brief: as §1

NIH3T3 = system: NIH3T3
Method in brief: as §1
On the % scale 0 is the no-effect control and ±100 the full control effect; potency means the concentration at half of the fitted maximal effect.

C[C@@H]1CC[C@]2(C(=O)O)CC[C@]3(C)C(=CCC4[C@@]5(C)C[C@@H](O)[C@H](O)[C@@](C)(CO)C5CC[C@]43C)C2[C@]1(C)O (some centres undefined)
max response (HaCat): 4.14% | max response (KB-3-1): 2.17% | max response (NIH3T3): -6.81%

Cn1ncnc1COc1nn2c(-c3cc(F)ccc3F)nnc2cc1C(C)(C)C
max response (HaCat): -21.7% | max response (KB-3-1): 8.68% | max response (NIH3T3): -2.09%

Cc1ccc(C)c(OCCn2cc(C(=O)O)c3ccccc32)c1
outcome (HaCat): inactive | max response (KB-3-1): 3.13% | max response (NIH3T3): 4.52%

CC(=O)O[C@H]1CC(C)(C)CC2[C@@]13[C@H](O)C[C@]1(C)[C@@]2(CCC2[C@@]4(C)CC[C@H](O[C@@H]5OC[C@H](O[C@@H]6O[C@H](CO)[C@@H](O)[C@H](O)[C@H]6O[C@@H]6OC[C@@H](O)[C@H](O)[C@H]6O)[C@H](O)[C@H]5O[C@@H]5O[C@H](CO)[C@@H](O)[C@H](O)[C@H]5O)C(C)(C)C4CC[C@]21C)O[C@@H]3O (some centres undefined)
Potency (HaCat): 3.48 µM (active) | max response (KB-3-1): -24.8% | Potency (NIH3T3): 2.76 µM (active)

O=[N+]([O-])c1cn2c(n1)OCC(OCc1ccc(OC(F)(F)F)cc1)C2 (centres undefined)
max response (HaCat): -6.12% | max response (KB-3-1): -10.4% | max response (NIH3T3): 0.653%

CCc1ccc(Cc2ccc3c(c2)[C@]2(OC3)O[C@H](CO)[C@@H](O)[C@H](O)[C@H]2O)cc1
max response (HaCat): 3.62% | max response (KB-3-1): -4.58% | max response (NIH3T3): 1.11%

CC1CCC2(C=O)C(CO)=CCCC2C1(C)CC(=O)O (centres undefined)
max response (HaCat): -1.16% | max response (KB-3-1): 2.85% | max response (NIH3T3): -21.3%

COc1cc(O)cc(C)c1C(=O)O[C@H]1[C@@H](OC(C)=O)[C@H](n2ccc(=O)[nH]c2=O)O[C@@H]1CO
max response (HaCat): -17.4% | max response (KB-3-1): 7.29% | max response (NIH3T3): 0.716%

COC(=O)[C@@]1(c2ccc(C)cc2)C[C@H]1CN1CCC(O)(c2ccccc2)CC1
max response (HaCat): -4.07% | max response (KB-3-1): -2.51% | max response (NIH3T3): -2.42%

COc1ccc(CNC(=O)c2sc3nc(C)cc(C)c3c2N)cc1
max response (HaCat): -25% | max response (KB-3-1): -4.88% | max response (NIH3T3): -5.95%

NC1CCCCN(c2c(F)cc3c(=O)c(C(=O)O)cn(C4CC4)c3c2Cl)C1 (centres undefined)
max response (HaCat): 0.186% | max response (KB-3-1): -4.74% | max response (NIH3T3): 1.34%

COc1ccc([C@@H]2OC[C@H]3[C@@H]2CO[C@@H]3c2ccc(OC3OC(CO)C(O)C(O)C3O)c(OC)c2)cc1OC (some centres undefined)
max response (HaCat): -0.266% | max response (KB-3-1): 8.67% | max response (NIH3T3): -7.42%

Cc1nc2sc(C(=O)NCc3ccncc3)c(N)c2c(C)c1Cl
max response (HaCat): 0.272% | max response (KB-3-1): -3.45% | max response (NIH3T3): -29.7%

C=C1[C@H](OC(C)=O)[C@H]2[C@@H](OC(C)=O)[C@](C)(OC(C)=O)C[C@]2(OC(C)=O)C(=O)[C@H](C)/C=C/C(C)(C)C(=O)[C@H](OC(=O)C(C)CC)[C@H]1OC(C)=O (some centres undefined)
max response (HaCat): -2.99% | outcome (KB-3-1): inactive | max response (NIH3T3): -13.5%

O=C(Nc1ccccc1-c1cn2c(CN3CCNCC3)csc2n1)c1ccc2ccccc2n1
max response (HaCat): -14.7% | max response (KB-3-1): 2.25% | max response (NIH3T3): 4.15%

C/C1=C\C[C@]2(C)C(=O)C(O)=C([C@H](C)CO)[C@H]2C/C=C(\C)[C@@H](O)CC/C(C)=C/CC1
max response (HaCat): 0.087% | max response (KB-3-1): 0.384% | max response (NIH3T3): -2.65%

COc1cc2ncnc(Nc3cccc(Cl)c3F)c2cc1OC(=O)N1CCN(C)C[C@H]1C
max response (HaCat): -86.6% | outcome (KB-3-1): inactive | max response (NIH3T3): -86.1%

C=C1CCC2C(C)(C)C(O)CCC2(C)C1CCC(C)CCO (centres undefined)
max response (HaCat): -1.49% | max response (KB-3-1): -10.1% | max response (NIH3T3): -0.535%

COc1cc2c(cc1O)CC[C@H]1[C@@H]2CC[C@]2(C)[C@H](O)CC[C@@H]12
Potency (HaCat): 0.58 µM (active) | Potency (KB-3-1): 1.64 µM (active) | Potency (NIH3T3): 0.82 µM (active)

CC(C)c1nnc(-c2ccc(-c3ccccc3)nc2)n1-c1cccc2nonc12
max response (HaCat): 4.99% | max response (KB-3-1): 2.23% | max response (NIH3T3): 4.73%

CC(C(O)/C=C/C(C)(C)O)C1CCC2(C)C3C(=O)C=C4C(CCC(O)C4(C)C)C3(C)CCC12C (centres undefined)
max response (HaCat): -4.33% | outcome (KB-3-1): inactive | max response (NIH3T3): 4.41%

COCC1OC(OC(C)(C)C2CCC3(C)C=C(C4CCC5C4(C)CC(O)C4OC(C(C)(C)OC6OC(CO)C(O)C(O)C6NC(C)=O)CCC45C)CCC3O2)C(NC(C)=O)C(O)C1O (centres undefined)
max response (HaCat): -6.25% | max response (KB-3-1): 1.62% | max response (NIH3T3): 1.73%

COc1cc(C2Oc3c(OC)cc(CCCO)cc3C2CO)ccc1O[C@H]1O[C@H](C)[C@@H](O)[C@H](O)[C@@H]1O (some centres undefined)
max response (HaCat): -14.3% | max response (KB-3-1): -4.42% | max response (NIH3T3): 2.77%

CC/C=C\CCO[C@@H]1O[C@H](CO)[C@@H](O)[C@H](O)[C@H]1O
max response (HaCat): -6.57% | max response (KB-3-1): 3.45% | max response (NIH3T3): -7.98%

CC(O)CO[C@@H]1O[C@H](CO)[C@@H](O)[C@H](O)[C@H]1O (some centres undefined)
max response (HaCat): -15.1% | outcome (KB-3-1): inactive | max response (NIH3T3): 0.151%

CCOCc1nc2c(N)nc3ccccc3c2n1CC(C)(C)O
max response (HaCat): 3.85% | max response (KB-3-1): -7.57% | max response (NIH3T3): -2.04%

COc1cc([C@H]2c3cc(O)c(OC)cc3C[C@@H](CO[C@@H]3O[C@H](CO)[C@@H](O)[C@H](O)[C@H]3O)[C@@H]2CO)ccc1O
max response (HaCat): -4.19% | outcome (KB-3-1): inactive | max response (NIH3T3): -0.225%

CC(=O)/C=C/[C@H]1[C@](C)(O)[C@@H](O)[C@H](OC(C)=O)C2C(C)(C)CCC[C@@]21C (some centres undefined)
max response (HaCat): -21.7% | outcome (KB-3-1): inactive | max response (NIH3T3): -10.6%

CC1(C)CCCC2(C)C(CO)C(CO)=CCC12 (centres undefined)
max response (HaCat): 0.151% | max response (KB-3-1): -2.42% | max response (NIH3T3): -1.37%

COc1cc(/C=C/CO)cc(OC)c1O[C@@H]1O[C@H](CO[C@@H]2O[C@H](CO)[C@@H](O)[C@H](O)[C@H]2O)[C@@H](O)[C@H](O)[C@H]1O
max response (HaCat): 4.69% | max response (KB-3-1): 9.56% | max response (NIH3T3): -3.2%

O=C(Nc1c(-c2cccs2)nc2ccccn12)c1ccc(Cl)cc1
outcome (HaCat): inactive | outcome (KB-3-1): inactive | max response (NIH3T3): -0.375%

CC(C)(C)c1ccc(S(=O)(=O)Nc2ccc(Cl)cc2C(=O)c2cc[n+]([O-])cc2)cc1
max response (HaCat): -10.2% | outcome (KB-3-1): inactive | max response (NIH3T3): -1.11%

CC(=O)O[C@H]1CC[C@H](C)[C@@]2(C)[C@H](OC(C)=O)c3c(C)coc3C(=O)[C@H]12
max response (HaCat): 2.83% | max response (KB-3-1): 6.49% | max response (NIH3T3): -5.72%

CC(C)(C)c1ccc(S(=O)(=O)NCc2ccc(C(=O)Nc3cccnc3)cc2)cc1
Potency (HaCat): 6.51 µM (active) | Potency (KB-3-1): 0.731 µM (active) | Potency (NIH3T3): 3.66 µM (active)

Cc1cnc(NC(=O)Nc2cc(Br)c(C)cc2OCC2CNCCO2)cn1 (centres undefined)
max response (HaCat): -19% | Potency (KB-3-1): 14.6 µM (active) | Potency (NIH3T3): 2.31 µM (active)

COc1ccc(C(=O)n2c(C)c(Cc3cccc(O[C@@H](C)C(=O)O)c3)c3cc(OC(F)(F)F)ccc32)cc1
max response (HaCat): -6.22% | max response (KB-3-1): 0.537% | max response (NIH3T3): 2.93%

CC(C)(C)OC(=O)N1CCC(OCc2nc(-c3ccncc3)no2)CC1
max response (HaCat): 4.75% | max response (KB-3-1): -6.38% | max response (NIH3T3): -1.32%

Cc1ccc(S(=O)(=O)c2ccc([N+](=O)[O-])o2)cc1
Potency (HaCat): 6.51 µM (active) | Potency (KB-3-1): 23.1 µM (active) | Potency (NIH3T3): 5.17 µM (active)

OC[C@H]1O[C@@H](Oc2ccccc2)[C@H](O)[C@@H](O)[C@@H]1O
max response (HaCat): 3.54% | outcome (KB-3-1): inactive | max response (NIH3T3): -2.04%

CC1CC[C@]2(C(=O)O)CC[C@]3(C(=O)O)C(=CCC4[C@@]5(C)CC[C@H](OC6OC(C)C(O)C(OC7OC(CO)C(O)C(O)C7O)C6O)C(C)(C)C5CC[C@]43C)C2C1C (some centres undefined)
max response (HaCat): -2.82% | outcome (KB-3-1): inactive | max response (NIH3T3): 2.41%

CC[C@H](C)[C@H](NC(=O)[C@H]([C@@H](C)CC)N(C)C(C)=O)C(=O)N[C@H](C(=O)N[C@@H](CC(C)C)C(=O)[C@@]1(C)CO1)[C@@H](C)O
Potency (HaCat): 0.0366 µM (active) | Potency (KB-3-1): 0.0326 µM (active) | Potency (NIH3T3): 0.058 µM (active)

CC1CC(=O)C2=C(CCC3(O)C(O)c4c(O)cccc4C(=O)C23O)C1 (centres undefined)
max response (HaCat): -7.44% | max response (KB-3-1): 6.8% | max response (NIH3T3): 1.72%

CCCCNc1ncc2c(-c3ccc(F)cc3)nn(CC3CCC(N)CC3)c2n1 (centres undefined)
Potency (HaCat): 10 µM (active) | Potency (KB-3-1): 2.82 µM (active) | Potency (NIH3T3): 6.32 µM (active)

CC(C)CN(C[C@@H](O)[C@H](Cc1ccccc1)NC(=O)O[C@@H]1CO[C@H]2OCC[C@H]21)S(=O)(=O)c1ccc(N)cc1
max response (HaCat): -6.53% | max response (KB-3-1): -3.21% | max response (NIH3T3): -1.09%

C=C[C@H]1[C@H](O[C@@H]2O[C@H](CO)[C@@H](O)[C@H](O)[C@H]2O)OC=C(C(=O)OC)[C@H]1C/C=C(/C=O)[C@@H]1C(C(=O)OC)=CO[C@@H](O[C@@H]2O[C@H](CO)[C@@H](O)[C@H](O)[C@H]2O)[C@@H]1C=C
max response (HaCat): -4.96% | max response (KB-3-1): 1.41% | max response (NIH3T3): 4.13%

C=C1CCC2C(C)(C)C(O)CCC2(C)C1CCC(C)CCOC(C)=O (centres undefined)
max response (HaCat): -5.36% | max response (KB-3-1): 3.19% | max response (NIH3T3): -9.96%

CC[C@@H](N)CNc1ccnc(-c2cc(-c3cnn(C)c3)ccc2O)n1
Potency (HaCat): 5.8 µM (active) | Potency (KB-3-1): 4.61 µM (active) | Potency (NIH3T3): 14.6 µM (active)

CC(C)(O)CC(CO)NC(=O)CC(O)CC(=O)Cc1ccccc1 (centres undefined)
max response (HaCat): 3.84% | max response (KB-3-1): 2.2% | max response (NIH3T3): 2.22%
